Screens as filed in PubChem.
p53 reactivation = qHTS assay for re-activators of p53 using a Luc reporter; H1299 p53-A138V BP100-luciferase reporter, luminescence, 24 h; Potency, µM (doses to about 92.2 µM), usual class: activators; 0.063% of 320,000 active; also: nearly all actives have a fitted effect of over 45% in size
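H1299 (p53-null), stable ts p53-A138V + BP100-Luc; 1000 cells/well, Opti-MEM/10% FBS; cpd 4 pt, 1:5; 24 h, 37 deg C, 5% CO2; detection reagent 10 min RT; luminescence.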
GLP1R cytotox = qHTS of GLP-1 Receptor Inverse Agonists: Cytotox Screen. HEK293 cAMP-luciferase reporter cells, luminescence, 24 h. Potency, µM (top dose mostly 38.3 µM), most hits filed as inhibitors. 0.13% of 410,000 active;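 also: loss of luciferase light is scored as toxicity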
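Luminescence readout: signal drop marks cytotoxicity. Plated cells grew 12 h at 37 °C, 5% CO2, received 23 nL compound for 24 h, then got luciferase reagent, read after 12 min at RT.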
GLP1R ag = qHTS of GLP-1 Receptor Agonists. 0.007% of 380,000 active. Potency, µM (top dose mostly 45.6 µM), actives largely listed as activators. Glucagon-like peptide 1 receptor (Homo sapiens), P43220. HEK293 GLP-1R CRE-luciferase, luminescence, 4-6 h; cells express a hypersensitive GLP-1R form
Target sequence (P43220 whole entry, looked up): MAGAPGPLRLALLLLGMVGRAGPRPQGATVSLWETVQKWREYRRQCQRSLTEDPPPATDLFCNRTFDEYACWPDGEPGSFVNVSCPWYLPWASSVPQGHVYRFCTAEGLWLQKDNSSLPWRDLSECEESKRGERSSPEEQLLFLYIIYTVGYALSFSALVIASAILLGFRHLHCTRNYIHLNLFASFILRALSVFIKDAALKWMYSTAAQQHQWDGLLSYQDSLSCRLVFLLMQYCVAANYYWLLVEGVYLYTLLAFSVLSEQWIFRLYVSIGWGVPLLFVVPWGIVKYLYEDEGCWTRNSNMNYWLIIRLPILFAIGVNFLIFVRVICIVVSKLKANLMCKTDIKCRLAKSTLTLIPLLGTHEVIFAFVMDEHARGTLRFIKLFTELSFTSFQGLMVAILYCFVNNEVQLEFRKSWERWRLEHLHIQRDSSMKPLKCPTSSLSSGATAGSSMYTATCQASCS
LDHA block = qHTS assay for inhibitors of human lactate dehydrogenase. activity change, % (values are at about 110 or 230 µM). 0.15% of 480,000 active. L-lactate dehydrogenase A chain (Homo sapiens), P00338. purified LDHA, NADH/diaphorase-resazurin fluorescence; stronger effect = lower value. AID 1347041, 2019; in the data active = activity change below about -30%; inconclusive = mostly about -25% to -30%
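Human LDH5 at 2 nM final in Tris HCl pH 7.4 with 0.06 mM NADH and 0.2 mM pyruvate, reacted 5 minutes at room temperature. Remaining NADH coupled via diaphorase/resazurin; resorufin fluorescence read at 0 and 20 minutes, normalized to enzyme-free and DMSO wells.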
ClpP mod = qHTS Assay for Activators of ClpP; AID 651965, 2013; purified B. subtilis ClpP, FRET peptide cleavage, 20 min; 1.9% of 340,000 active; Potency, µM (titrated, usually from 57.5 µM); active = well fitted falling curve with a large enough effect; inconclusive = small, poorly fitted or top-dose-only effect; inactive = no such curve, though single readings can be large or run the other way; also: the source files actives as falling curves though it sought activators and does not explain the sign; nearly all actives have a fitted effect of over 65% in size
Target sequence (P80244 whole entry, looked up): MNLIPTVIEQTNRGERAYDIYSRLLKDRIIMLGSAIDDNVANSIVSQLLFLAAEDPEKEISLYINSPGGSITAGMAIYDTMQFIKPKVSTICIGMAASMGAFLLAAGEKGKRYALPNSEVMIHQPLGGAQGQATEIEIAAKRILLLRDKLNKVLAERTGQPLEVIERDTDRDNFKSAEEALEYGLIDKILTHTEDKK
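Buffer: 100 mM Tris/HCl pH8, 100 mM KCl, 0.05% low protease BSA, 2.5% glycerol, 0.01% Tween-20. ClpP 10 microg/mL final; 20 min RT; delta FRET normalized to ADEP and DMSO controls.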
GLP-1R inv ag = qHTS of GLP-1 Receptor Inverse Agonists (Inhibition Mode); 1.6% of 410,000 active; Glucagon-like peptide 1 receptor (Homo sapiens), P43220; HEK293 GLP-1R CRE-luciferase, luminescence, 24 h; GLP-1R form is constitutively active; Potency, µM (top dose mostly 38.3 µM), actives largely listed as inhibitors; also: nearly all actives have a fitted effect of over 55% in size
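Using stably transfected HEK293 (constitutively active GLP-1R, cAMP-luciferase reporter), compounds were incubated 24 hr and luciferase measured by luminescence.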
Of the large screens only hits and unclear results are named; the others gave an inactive call. This is a sample that favours compounds with a hit; in the whole collection about 2.9% have one here. Unless noted, calls follow the shape of the dose curve; as a rule, active = well fitted curve in the direction sought with a large enough effect; inconclusive = small, poorly fitted or top-dose-only effect, or another doubt; inactive = no such curve, though single readings can be large; an effect the other way counts as inactive or inconclusive.

Fc1ccc(-[n+]2nc(Nc3ccccc3)sc2-c2c(Cl)cccc2Cl)cc1	GLP1R cytotox inconclusive, GLP-1R inv ag inconclusive
O=C(COc1ccccc1)NC1CCCCC1	none
CCN(CC)CCCNCC(=O)Nc1cc(C)on1	LDHA block -30
O=C(Cc1ccccc1)Nc1nc(=O)c2ccccc2s1	none
COc1ccc(/C=C2\N=C(c3ccc(C)cc3)OC2=O)cc1	ClpP mod 25µM (no result: p53 reactivation)
COCC1CCCN(C(=O)c2ccc3oc(Cc4ccc(Cl)cc4)nc3c2)C1 (configuration not stated)	GLP-1R inv ag 10µM
CCC(=O)N1c2ccc(S(=O)(=O)CCC(=O)Nc3cccc(C)c3C)cc2CC1C (configuration not stated)	none (no result: p53 reactivation, GLP1R cytotox, GLP1R ag, ClpP mod, GLP-1R inv ag)
O=C(/C=C/c1ccccc1O)c1ccco1	GLP1R cytotox inconclusive, ClpP mod 1.58µM, GLP-1R inv ag inconclusive (no result: p53 reactivation)
FC(F)Oc1ccc(/C=N/N2CCCCC2)c(OC(F)F)c1	none (no result: GLP1R cytotox, GLP1R ag, LDHA block, ClpP mod, GLP-1R inv ag)
O=C(Nc1ccc(F)cc1)N(Cc1ccco1)Cc1cc2cc3c(cc2[nH]c1=O)OCO3	ClpP mod 32µM
CCOC(=O)c1c[nH]c2ccc([N+](=O)[O-])cc12	none (no result: p53 reactivation, ClpP mod)
Cc1ccc(OCCOCCN2CCCCC2)c([N+](=O)[O-])c1	none (no result: ClpP mod)
COC(=O)C1=CN(c2ccc(F)cc2)C(N)=C(C#N)C1c1ccc(-c2ccccc2)cc1 (configuration not stated)	GLP-1R inv ag inconclusive (no result: p53 reactivation, GLP1R ag)
COc1ccc(S(=O)(=O)Nc2cc(Cl)ccc2-n2cncn2)cc1	none
Cc1ccc(-c2nc(CC(=O)NCCc3ccccc3F)cs2)o1	LDHA block -33 (no result: p53 reactivation, GLP1R cytotox, GLP1R ag, ClpP mod, GLP-1R inv ag)
COc1ccc(CNC(=O)c2cc3cccc4c3n2CC(C)S4)cc1 (configuration not stated)	ClpP mod 32µM, GLP-1R inv ag inconclusive (no result: p53 reactivation, GLP1R ag)
COc1ccc(C2C(C#N)=C(N)Oc3c2sc2nc(C)cc(C)c32)cc1 (configuration not stated)	p53 reactivation inconclusive, ClpP mod 28.2µM
COC(=O)c1ccc(CCc2cc(O)c(Br)cc2O)cc1	ClpP mod inconclusive (no result: p53 reactivation)
COc1ccc(OC)c(NC(=O)CSc2cn[nH]n2)c1	none (no result: p53 reactivation, GLP1R cytotox, GLP1R ag, ClpP mod, GLP-1R inv ag)
COc1ccc(N2CCN(C(CNC(=O)c3cccs3)c3ccco3)CC2)cc1 (configuration not stated)	ClpP mod 16µM, GLP-1R inv ag inconclusive
CCCCOC(=O)Nc1nnc(-c2ccccc2OC)s1	ClpP mod inconclusive
CCOC(=O)c1nn(-c2cccc(OC)c2)c(-c2ccccc2)c1C(=O)c1ccccc1	GLP-1R inv ag 5.62µM
COc1ccc(NC(=O)CN(C)S(=O)(=O)c2ccc(Cl)cc2)c([N+](=O)[O-])c1	none
COc1ccc(/C=C/c2ccccc2)cc1[C@H]1[C@@H]2C=CCC[C@@]2(C)C(=O)N1Cc1ccccc1	p53 reactivation inconclusive, GLP-1R inv ag inconclusive
CCOc1cc(/C=C2/C(=O)NN(c3cccc(Cl)c3)C2=O)ccc1O	GLP-1R inv ag inconclusive (no result: ClpP mod)
CN1CCC(C(=O)N2CCCC(C(=O)c3ccc4c5c(cccc35)CC4)C2)CC1 (configuration not stated)	GLP-1R inv ag 8.91µM
CCc1ccc(CSc2nccn2-c2ccccc2)cc1	GLP-1R inv ag 6.31µM
CC(=O)C1CCC2C3CCC4=CC(=O)CCC4(C)C3(F)C(O)CC12C (configuration not stated)	GLP-1R inv ag inconclusive (no result: p53 reactivation)
COC(=O)CNC(=O)C1CCN(c2nc(C)cc(C)n2)CC1	ClpP mod 32µM
O=C1c2ccsc2SCCN1Cc1ccc(Cl)cc1Cl	GLP-1R inv ag inconclusive
O=C(CSc1nc(-c2ccccc2)c(-c2ccccc2)[nH]1)N1CCN(S(=O)(=O)c2ccccc2)CC1	ClpP mod 28.2µM, GLP-1R inv ag inconclusive
CCOc1ccc(N2C(=O)C3C(c4ccccc4)=NN(c4ccccc4)C3C2=O)cc1 (configuration not stated)	ClpP mod 11µM
CCOc1ccc(OCCNC(=O)c2cc(C3CC3)nc3c2cnn3C(C)C)cc1	GLP-1R inv ag 8.9µM
Cc1nc(SCc2cccc(C(=O)O)c2)nc2c1CCCC2	GLP-1R inv ag 8.9µM (no result: ClpP mod)
COc1ccc(C(=O)/C=C/C(=O)N(Cc2ccc3c(c2)OCO3)C(C(=O)NC2CCCCC2)c2ccncc2)c(O)c1 (configuration not stated)	ClpP mod 12.6µM, GLP-1R inv ag inconclusive
OCCN1CCN(C2CCC(c3ccc(F)cc3)c3ccc(F)cc32)CC1 (configuration not stated)	GLP1R cytotox inconclusive, GLP-1R inv ag 2µM (no result: p53 reactivation, ClpP mod)
CCOC(=O)COc1ccc2c(CC)cc(=O)oc2c1C	none (no result: p53 reactivation, GLP1R cytotox, GLP1R ag, ClpP mod, GLP-1R inv ag)
CC(C)(C)Cc1nc2ccccc2n1CCc1ccccc1	GLP-1R inv ag 5µM
COc1cccc(-c2nc(CS(=O)(=O)CC(=O)Nc3cccc(C(F)(F)F)c3)c(C)o2)c1	LDHA block -30 (no result: p53 reactivation, GLP1R cytotox, GLP1R ag, ClpP mod, GLP-1R inv ag)
CC/C(=N\NC(=O)c1c[nH]c2ccccc12)c1cccs1	p53 reactivation inconclusive
Cn1c(-c2ccccc2)cc2ccccc21	none
CC(C)(C)Cc1c(-c2ccc(Cl)cc2)nc2ccc(Br)cn12	GLP1R cytotox inconclusive, GLP-1R inv ag 10µM (no result: p53 reactivation)
CCn1c(SCC(=O)Nc2cccc3ccccc23)nc2nc3c(cc2c1=O)COC(C)(C)C3	none (no result: p53 reactivation, GLP1R cytotox, GLP1R ag, ClpP mod, GLP-1R inv ag)
COC(=O)C1=C(CS(=O)(=O)c2cc(OC)ccc2OC)NC(=O)NC1c1ccc(O)c(OC)c1 (configuration not stated)	none
CC1CCc2c(sc(NC(=O)COC(=O)c3ccccc3NCc3ccco3)c2C#N)C1 (configuration not stated)	ClpP mod 13µM
